The campaign covered roughly 1,800 compounds. Fewer than 10 were called active. About 16% were inconclusive and are not listed.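 The calls were made as follows: active = compound lowering the normal-ribosome reporter at least twice as much as the humanized-ribosome reporter, growth loss under a set limit; inconclusive = no clear call, values can overlap the other calls; inactive = the rest.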 Only a sample is shown. Results with a measured potency or affinity are listed apart.
Assay: E. coli strain growth, wild-type against G2058 humanized RFP mutant – G2058 mutant RFP vs wild-type GFP, cherry-pick, two tests, dose response (AID 1035470)
Settings: E. coli WT-GFP vs G2058-humanized RFP, fluorescence, 24 h; series mostly up to 50 µM; activity change, negative = inhibition: at the top concentration

Activity change, negative = inhibition, inactive:
CC1(C)CC(=O)c2cnc(N3CCc4ccccc43)nc2C1 6.66
S=c1nc(-c2cc(Cl)cc(Cl)c2)[nH][nH]1 -16.2
O=[N+]([O-])c1ccc(NCCNCCOc2nonc2-c2ccccc2)c([N+](=O)[O-])c1 -27.2
Cc1nn2c(NCc3ccccn3)cc(C(C)C)nc2c1-c1ccccc1 -11.1
O=S(=O)(NOCc1ccc(Cl)cc1)c1ccc(Cl)cc1 -15
O=C(Nc1ccc2c(c1)OCCO2)C1C(c2ccccc2)=Nc2ccccc2N1C(=O)c1cccnc1 (configuration not stated) 0.765
O=C(COc1ccccc1Cl)Nc1nc(-c2ccncc2)cs1 -15.4
CCOc1ccccc1N1CC(C(=O)Nc2cccc(S(=O)(=O)N3CCCCC3)c2)CC1=O (configuration not stated) -18
COc1ccc(-c2csc3ncn(-c4ccc(C)cc4)c(=O)c23)cc1OC -22.9
O=C(NCc1nnnn1-c1ccc(Cl)cc1)c1ccc([N+](=O)[O-])o1 -6.35
O=[N+]([O-])c1cccc(COc2ccc(CN3CCOCC3)cc2)c1 -1.83
C[C@@H]1CN([C@@H](C)CO)C(=O)c2cc(NC(=O)C3CC3)ccc2O[C@H]1CN(C)C(=O)Nc1ccc(C(F)(F)F)cc1 -10.7
CCN(CC(=O)Nc1cccc(S(=O)(=O)N2CCCC2)c1)CC(=O)Nc1ccccc1OC -14.9
COC(=O)c1ccc2nc(-c3ccco3)c(Cc3ccc(C)cc3)n2c1 -19.6
COc1ccc(CC(=O)Nc2cc(S(=O)(=O)Nc3ccc(OC)cc3)ccc2OC)cc1 -11.4
CC(C)CNc1nc(S(=O)(=O)c2ccccc2)c(Cl)s1 -11.6
O=C(CN1CCCCC1)n1c2ccccc2c2ccccc21 1.66
O=C1c2ccccc2C(c2nnnn2Cc2ccccc2)N1Cc1cccc(F)c1 (configuration not stated) -9.45
Cc1nn(CC(=O)c2ccc(Br)s2)c(C)c1[N+](=O)[O-] -2.97
Brc1ccc(-n2cnc(-c3ccccc3)c2)cc1 2.89
NC(=O)c1cccnc1Oc1ccc(Cl)cc1Cl -0.964
CCc1ccc(NC(=O)CCc2c(C)nn(-c3ccc(N4CCCCC4)nn3)c2C)cc1 -14.7
COc1ccc2c(c1)-c1nc(N)sc1CC2 -4.08
CC(C)(C)N(Cc1ccccc1)C(=O)COC(=O)Cn1cnc2ccccc2c1=O -17.1
COc1ccc(OC)c(NC(=O)CN(C)CC(=O)Nc2ccccc2Br)c1 -33
O=C(c1ccccc1)C1CN(Cc2ccccc2)CCC1(O)c1ccccc1 (configuration not stated) -2.03
CCC1(CC)NC(=O)N(CC(=O)N2N=C(c3ccc(Cl)cc3)CC2c2ccco2)C1=O (configuration not stated) -18.3
CCOc1ccccc1C(=O)NCC(=O)OCCOc1cccc(Cl)c1 -3.78
O=C(Nc1cc(F)ccc1F)N1CCCCN2[C@@H](CO)[C@H](c3ccc(-c4ccncc4)cc3)[C@@H]2C1 -2.55
O=S1(=O)N[C@H](Cc2ccccc2)COc2cc(N3CCSCC3)ccc21 -14
COc1cccc(NC(=O)c2ccc(NCCCN3CCC(C)CC3)c([N+](=O)[O-])c2)c1 -20
Cc1noc(C)c1S(=O)(=O)N(Cc1ccccc1)C(C)C -8.45
Cc1ccc(-c2c(=O)n(O)c3ccccc3[n+]2[O-])cc1 -1.24
Cc1nn2c(C)c(C(=O)Nc3ccccc3)cnc2c1-c1ccccc1 -2.61
CC(C)(C)S(=O)(=O)Cc1nc(-c2ccc(Cl)c(Cl)c2)cs1 -9.21
CCCCc1cc2c(cc1NC(=O)CN1CCCCC1)OCCO2 2.37
COC(=O)c1ccsc1NC(=O)c1cccc(OC)c1 -15.2
O=[N+]([O-])c1ccc(O)c(CSc2nnnn2-c2ccccc2)c1 1.54
COCC(C)NC(=O)c1nn(Cc2ccccc2)c(=O)c2ccccc12 (configuration not stated) -8.39
Cc1ccc(NC(=O)C[n+]2cc(-c3ccccc3)n3c2CCC3)c(C)c1 -8.76
COc1cc(OC)c(NS(=O)(=O)c2cccc(C(=O)OCC(=O)NCC3CCCO3)c2)cc1Cl (configuration not stated) -3.42
Cc1ccc(Nc2nc(C(=O)NCC3CCCO3)cs2)cc1 (configuration not stated) 0.237
CCOC(=O)c1cccc(OS(=O)(=O)Cc2ccccc2)c1 -24.3
Cc1ccc(S(=O)(=O)NCc2c(-c3ccccc3)noc2C)cc1 -15.8
Cc1ccc(NC(=O)COC(=O)CCNS(=O)(=O)c2c(Cl)cccc2Cl)cc1 1.97
CC1CCN(C(=O)COC(=O)c2ccccc2NC(=O)c2ccco2)CC1 -7.91
CCc1cccc(NC(=O)c2ccc3c(=O)n4c(nc3c2)CCCCC4)c1 -6.15
Cc1cc(C)cc(NC(=O)COC(=O)CC2CCCC2)c1 4.58
CCn1c(COc2cccc(OC)c2)nnc1SCC(=O)Nc1cc(OC)ccc1OC -12
COc1ccc(S(=O)(=O)N2CCOc3ccccc32)cc1 -15.4
COc1ccc(-n2nc3cc(N)c(Br)cc3n2)cc1 -9.4
COC(=O)[C@]1(Sc2ccc(C)cc2)CC(=O)N[C@@H]1c1ccccc1 -6.4
O=C(CSc1nc2ccccc2n1S(=O)(=O)c1cccc([N+](=O)[O-])c1)NCCc1ccccc1 -5.02
S=c1[nH]nc(-c2ccc3ccccc3n2)n1-c1ccc2c(c1)OCCO2 -7.71
Cc1ccnc(NS(=O)(=O)c2ccc(NC(=O)c3ccc4c(c3)OCCO4)cc2)n1 -9.76
COc1ccc(OC)c(-c2nn(-c3ccccc3)cc2C(=O)N2CCc3ccccc3C2)c1 -18.4
COC(=O)c1sccc1NC(=O)CNC(=O)c1ccccc1 -7.99
Cc1c(Cc2ccccc2)sc(NC(=O)Cc2ccccc2)c1C(N)=O -0.013
O=C(Cc1c(F)cccc1Cl)N(Cc1ccccc1)c1ccccn1 -16.8
Cc1ccoc1C(=O)Nc1ccc2ccccc2c1 -10.1
Cc1cc(CNC(=O)c2cc(-c3ccccc3)nc3ccccc23)nn1C -1.97
Cc1cccc(-c2nsc(SCC(=O)NCC3CCCO3)n2)c1 (configuration not stated) -11.8
Cc1ccc2nc(N(CCN(C)C)C(=O)C3CCN(S(=O)(=O)c4cccs4)CC3)sc2c1 4.53
COc1ccc(-c2csc(NC(=O)c3ccoc3C)n2)cc1 -22.7
CCC1CCCCN1C(=O)CSc1nnc(-c2cccc(Cl)c2)o1 (configuration not stated) -21.8
CCc1nc2ccccc2c(C(=O)OCC(=O)NC(=O)c2cccn2C)c1C -6.91
Cc1ccc(Cc2c(-c3ccc(C#N)cc3)nc3ccc(Br)cn23)cc1 -5.11

Source: PubChem BioAssay AID1035470 (Broad Institute, 2014)
